Inconclusive results are not listed. Calls of active or inactive are those of the source. Unless noted, calls follow the shape of the dose curve; as a rule, active = well fitted curve in the direction sought with a large enough effect in the repeat runs; inconclusive = weak or mixed curves; inactive = no such curve, though single readings can be large; an effect the other way counts as inactive or inconclusive.

A short description of assay [1]: qHTS assay to identify small molecule antagonists of the estrogen receptor alpha (ER-alpha) signaling pathway using the BG1 cell line in the presence of 0.1 nM 17-beta-estradiol - cell viability counter screen (AID 1259241). Also: nearly all actives have a fitted effect of over 40% in size. Also: potency is read from the fitted curve at half-maximal effect. An outline of the steps: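 VM7Luc4E2, 4,000 cells/well, phenol red-free medium + 10% charcoal-stripped FBS; 24 hr plating; cpd + 0.1 nM E2 final, 22 hr 37C/5% CO2; CellTiter-Fluor 30 min, fluorescence.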

The nature of assay [2]: qHTS assay to identify small molecule antagonists of the androgen receptor (AR) signaling pathway using the MDA cell line in the presence of 0.5 nM R1881 - cell viability counter screen (AID 1259242). Also: nearly all actives have a fitted effect of over 45% in size. Also: potency is read from the fitted curve at half-maximal effect. A digest of the protocol: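 Fluorescence from CellTiter-Fluor, which reports protease activity of live cells, was read 30 min after reagent addition to MDA-kb2 cells that had been incubated 16 hr with compound and 0.5 nM R1881.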

For assay [3], the target named is Androgen receptor (Homo sapiens) (UniProt P10275). Briefly: qHTS assay to identify small molecule antagonists of the androgen receptor (AR) signaling pathway using the MDA cell line in the presence of 0.5 nM R1881 (AID 1259243). Also: nearly all actives have a fitted effect of over 50% in size. Also: potency is read from the fitted curve at half-maximal effect. An outline of the steps: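 Inhibition of R1881 (0.5 nM final) induced reporter signal was measured in human MDA-kb2 cells; note the MMTV promoter also responds to GR. Exposure lasted 16 hr at 37C.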

The target of assay [4] is Estrogen receptor (Homo sapiens) (UniProt P03372). Description: qHTS assay to identify small molecule antagonists of the estrogen receptor alpha (ER-alpha) signaling pathway using the BG1 cell line in the presence of 0.1 nM 17-beta-estradiol (AID 1259244). Also: nearly all actives have a fitted effect of over 50% in size. Also: potency is read from the fitted curve at half-maximal effect. A digest of the protocol: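 Quantitative high-throughput screen in VM7Luc4E2 cells: compound plus 0.1 nM E2 (final), 22 h, 37C, 5% CO2; ONE-Glo added, 30 min room temperature, luminescence measured.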

A short description of assay [5]: qHTS assay to identify small molecule HDAC inhibitors (AID 1259364). Also: top concentration of the series differs between compounds; nearly all actives have a fitted effect of over 45% in size. A digest of the protocol:
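Endogenous HDAC class I/II activity was measured in wild-type HCT-116 cells by HDAC-Glo luminescence after 2 h compound treatment.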

Assay [6] is described as follows: qHTS assay to identify small molecule HDAC inhibitors - cell viability counter screen (AID 1259365). Also: series mostly up to about 92 µM; nearly all actives have a fitted effect of over 50% in size. An outline of the steps:
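Luminescence from CellTiter-Glo, developed 30min at room temperature, reports viability of wild-type HCT-116 cells treated 2hr with compounds at 37 C and 5% CO2 after overnight plating.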

Assay [7] is described as follows: qHTS assay to identify small molecule antagonists of the sonic hedgehog signaling (Shh) pathway - cell viability counter screen (AID 1259367). Also: nearly all actives have a fitted effect of over 55% in size. Also: potency is read from the fitted curve at half-maximal effect. A digest of the protocol: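 Seed 3T3 Gli1-Luc cells at 2,000 per well; incubate 4 hr; add compound in DMSO, then conditioned medium; incubate at 37C with 5% CO2; add CellTiter-Fluor after 23 hr; read fluorescence 1 hr later.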

The nature of assay [8]: qHTS assay to identify small molecule agonists of the sonic hedgehog signaling (Shh) pathway (AID 1259368; calls by dose curve; also: nearly all actives have a fitted effect of over 15% in size; also: potency is read from the fitted curve at half-maximal effect). A digest of the protocol:
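Luminescent signal was taken as a measure of Gli1-controlled luciferase expression in stably transfected NIH/3T3-derived cells that had been treated for 24 hr with compounds delivered in DMSO.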

Assay [9] has as its target Estrogen receptor beta (Homo sapiens) (UniProt Q92731). Briefly: qHTS assay to identify small molecule agonists of the estrogen receptor beta (ER-beta) signaling pathway (AID 1259377; active = well fitted activation curve with a large enough effect in the signal ratio in the repeat runs, not every such curve was filed as active; the % refers to the signal ratio). A digest of the protocol:
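HEK293T ER-beta-UAS-bla; 2% charcoal-stripped FBS; cells pre-incubated 6 hr, compound 16 hr, 37C/5% CO2; LiveBLAzer B/G FRET substrate 2 h RT; fluorescence intensity read.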

The target is the same in assay [10]. Description: qHTS assay to identify small molecule antagonists of the estrogen receptor beta (ER-beta) signaling pathway (AID 1259378; active = well fitted inhibition curve with a large enough effect in the signal ratio in the repeat runs, not every such curve was filed as active; the % refers to the signal ratio). An outline of the steps:
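ER-beta-UAS-bla HEK293T cells in 2% charcoal-stripped FBS medium treated with compound plus 1nM final 17-beta-estradiol for 16 hr at 37C. Beta-lactamase reporter read by FRET substrate fluorescence after 2 hours at room temperature.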

A short description of assay [11]: qHTS assay to identify small molecule agonists of the androgen receptor (AR) signaling pathway in the presence of an antagonist - cell viability counter screen (AID 1259379). Also: nearly all actives have a fitted effect of over 25% in size. Also: potency is read from the fitted curve at half-maximal effect. A digest of the protocol:
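In MDA-kb2 cells (human breast carcinoma, MMTV-luciferase), compounds at 15 concentrations plus 3.0uM nilutamide; 16 hr, 37C, 0% CO2; CellTiter-Fluor fluorescence read for viability.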

Assay [12] has as its target Androgen receptor (Homo sapiens) (UniProt P10275). Description: qHTS assay to identify small molecule agonists of the androgen receptor (AR) signaling pathway in the presence of an antagonist (AID 1259381; calls by dose curve; also: nearly all actives have a fitted effect of over 15% in size). An outline of the steps:
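Here, 15-concentration compound series were pin-transferred onto MDA-kb2 MMTV-luciferase cells already dosed with nilutamide (3.0uM final). After 16hr at 37C, ONE-Glo was added and luminescence read 30min later at room temperature.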

The nature of assay [13]: qHTS assay to identify small molecule antagonists of the estrogen receptor beta (ER-beta) signaling pathway - cell viability counter screen (AID 1259382). Also: nearly all actives have a fitted effect of over 55% in size. Also: potency is read from the fitted curve at half-maximal effect. An outline of the steps: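 Tox21 10K library tested in qHTS format on ER-beta-bla HEK293T cells stimulated with 1nM E2; 16 hr treatment at 37C. Same-well CellTiter-Glo luminescence served as the cell viability measure.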

Assay [14] deals with Estrogen receptor (Homo sapiens) (UniProt P03372). Briefly: qHTS assay to identify small molecule agonists of the estrogen receptor alpha (ER-alpha) signaling pathway in the presence of an antagonist (AID 1259383; calls by dose curve; also: top concentration of the series differs between compounds; nearly all actives have a fitted effect of over 15% in size). An outline of the steps:
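In VM7Luc4E2 cells, 4,000 per well, compounds at 15 concentrations were co-incubated 22hr at 37C with 10.0nM final ICI-182,780. Luminescence from the stably transfected 4×ERE-luciferase reporter was recorded 30min after ONE-Glo addition.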

The nature of assay [15]: qHTS assay to identify small molecule agonists or antagonists of the thyroid stimulating hormone receptor (TSHR) signaling pathway - wild type cell line counter screen (AID 1259384; calls by dose curve). A digest of the protocol:
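Wild-type Hek293 cells, 800/well, 18 h at 37C, then compound with Ro20-1724 for 30 min RT. cAMP by HTRF (cAMP-d2/anti-cAMP cryptate), 1 h RT, fluorescence read. 15 concentrations, triplicates.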

The target of assay [16] is Thyrotropin receptor (Homo sapiens) (UniProt P16473). Briefly: qHTS assay to identify small molecule antagonists of the thyroid stimulating hormone receptor (TSHR) signaling pathway (AID 1259385; calls by dose curve; also: nearly all actives have a fitted effect of over 20% in size). An outline of the steps:
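TSHR-HEK293 cells (800/well) plated 18 h, then compounds with Ro20-1724 and TSH at 1.5 ng/mL final, 30 min at room temperature. cAMP quantified by HTRF (cAMP-d2/anti-cAMP-cryptate, 1 h); 15 concentrations in triplicate.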

A short description of assay [17]: qHTS assay to identify small molecule antagonists of the sonic hedgehog signaling (Shh) pathway (AID 1259369; calls by dose curve; also: nearly all actives have a fitted effect of over 45% in size; also: potency is read from the fitted curve at half-maximal effect). A digest of the protocol: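 Screening used 3T3Gli1-Luc cells at 2,000 per well, compounds delivered in DMSO, and conditioned medium as agonist stimulus; plates incubated 24hr at 37 C and 5% CO2 before a 30min luciferase step.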
Assay [18] in a line: qHTS assay to identify small molecule agonists of the estrogen receptor beta (ER-beta) signaling pathway - cell viability counter screen (AID 1259380). Also: nearly all actives have a fitted effect of over 30% in size. Also: potency is read from the fitted curve at half-maximal effect. A digest of the protocol: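 Viability of ER-beta-UAS-bla HEK293T cells was determined by CellTiter-Glo luminescence following 16 hr treatment with test compounds at 37C.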
Assay [19] is described as follows: qHTS assay to identify small molecule phospholipidosis (PLD) inducers (AID 1259344; active = well fitted curve in the direction sought with a large enough effect; an effect the other way counts as inactive or inconclusive). A digest of the protocol:
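Quantitative HTS in HepG2: compound plus LipidTOX Red dye for 24 h, paraformaldehyde fixation with Hoechst 33342, widefield high-content imaging; amiodarone as positive and DMSO as negative control.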

A short description of assay [20]: qHTS assay to identify small molecule agonists of the sonic hedgehog signaling (Shh) pathway - cell viability counter screen (AID 1259366). Also: nearly all actives have a fitted effect of over 50% in size. Also: potency is read from the fitted curve at half-maximal effect. An outline of the steps: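 Cytotoxicity counter screen run in the same wells as the Shh reporter assay. NIH/3T3 cells carrying a Gli1 response element–driven luciferase were treated with DMSO-dissolved compounds for 24hr, and live-cell protease activity was measured with CellTiter-Fluor.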

Sequence of Androgen receptor (Homo sapiens) (P10275 whole entry, looked up): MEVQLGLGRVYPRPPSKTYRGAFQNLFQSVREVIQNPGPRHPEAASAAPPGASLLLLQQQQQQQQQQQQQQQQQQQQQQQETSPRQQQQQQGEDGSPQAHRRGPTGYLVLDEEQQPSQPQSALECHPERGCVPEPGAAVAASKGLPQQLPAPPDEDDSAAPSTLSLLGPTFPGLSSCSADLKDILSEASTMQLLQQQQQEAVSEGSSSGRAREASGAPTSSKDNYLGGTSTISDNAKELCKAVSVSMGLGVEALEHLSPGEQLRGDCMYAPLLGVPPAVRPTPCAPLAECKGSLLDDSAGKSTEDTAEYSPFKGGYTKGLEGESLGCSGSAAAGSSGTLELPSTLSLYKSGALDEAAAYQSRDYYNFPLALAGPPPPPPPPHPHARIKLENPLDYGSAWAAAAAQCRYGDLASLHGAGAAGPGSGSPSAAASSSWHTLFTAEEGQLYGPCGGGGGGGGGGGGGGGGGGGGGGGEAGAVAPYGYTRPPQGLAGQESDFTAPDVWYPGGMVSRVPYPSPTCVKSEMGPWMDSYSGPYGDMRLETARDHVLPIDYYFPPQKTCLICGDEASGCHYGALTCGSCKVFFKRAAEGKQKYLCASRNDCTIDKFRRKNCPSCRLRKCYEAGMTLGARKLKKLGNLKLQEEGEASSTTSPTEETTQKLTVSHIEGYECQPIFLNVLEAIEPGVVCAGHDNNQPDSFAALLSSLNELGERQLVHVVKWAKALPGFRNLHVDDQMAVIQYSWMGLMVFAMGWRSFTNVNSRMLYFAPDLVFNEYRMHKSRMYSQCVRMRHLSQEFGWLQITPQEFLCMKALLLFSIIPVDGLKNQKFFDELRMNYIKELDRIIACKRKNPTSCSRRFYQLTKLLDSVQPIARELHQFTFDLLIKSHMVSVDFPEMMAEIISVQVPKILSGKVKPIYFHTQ
Sequence of Estrogen receptor beta (Homo sapiens) (Q92731 whole entry, looked up): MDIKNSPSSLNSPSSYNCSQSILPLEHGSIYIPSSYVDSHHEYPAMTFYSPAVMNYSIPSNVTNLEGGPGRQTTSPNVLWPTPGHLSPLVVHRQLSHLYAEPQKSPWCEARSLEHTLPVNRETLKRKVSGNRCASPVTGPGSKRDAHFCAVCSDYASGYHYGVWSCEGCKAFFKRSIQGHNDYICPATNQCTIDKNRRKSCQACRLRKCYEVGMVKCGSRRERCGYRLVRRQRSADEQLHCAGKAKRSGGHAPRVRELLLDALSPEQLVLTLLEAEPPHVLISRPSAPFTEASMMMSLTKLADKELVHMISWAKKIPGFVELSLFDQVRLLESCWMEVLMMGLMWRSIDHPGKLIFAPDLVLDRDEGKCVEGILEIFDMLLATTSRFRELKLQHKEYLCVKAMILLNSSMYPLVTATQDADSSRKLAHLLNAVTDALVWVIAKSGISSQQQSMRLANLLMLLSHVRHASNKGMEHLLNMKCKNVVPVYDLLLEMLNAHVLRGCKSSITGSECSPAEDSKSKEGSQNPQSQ
Sequence of Estrogen receptor (Homo sapiens) (P03372 whole entry, looked up): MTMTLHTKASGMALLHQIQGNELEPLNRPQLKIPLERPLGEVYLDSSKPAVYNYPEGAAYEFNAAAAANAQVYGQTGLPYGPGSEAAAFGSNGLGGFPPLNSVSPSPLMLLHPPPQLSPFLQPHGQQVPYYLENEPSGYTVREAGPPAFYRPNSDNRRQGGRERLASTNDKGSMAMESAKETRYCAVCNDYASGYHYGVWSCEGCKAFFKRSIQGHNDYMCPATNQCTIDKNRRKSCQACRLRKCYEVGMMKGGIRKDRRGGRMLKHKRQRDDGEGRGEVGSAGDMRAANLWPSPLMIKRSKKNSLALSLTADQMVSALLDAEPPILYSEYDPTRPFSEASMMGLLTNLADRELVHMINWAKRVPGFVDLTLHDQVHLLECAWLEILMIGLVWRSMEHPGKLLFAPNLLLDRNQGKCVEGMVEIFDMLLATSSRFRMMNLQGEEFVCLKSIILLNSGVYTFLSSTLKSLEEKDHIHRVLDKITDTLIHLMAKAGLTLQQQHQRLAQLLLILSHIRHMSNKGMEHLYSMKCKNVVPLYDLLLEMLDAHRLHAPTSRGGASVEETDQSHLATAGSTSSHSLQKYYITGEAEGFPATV
Sequence of Thyrotropin receptor (Homo sapiens) (P16473 whole entry, looked up): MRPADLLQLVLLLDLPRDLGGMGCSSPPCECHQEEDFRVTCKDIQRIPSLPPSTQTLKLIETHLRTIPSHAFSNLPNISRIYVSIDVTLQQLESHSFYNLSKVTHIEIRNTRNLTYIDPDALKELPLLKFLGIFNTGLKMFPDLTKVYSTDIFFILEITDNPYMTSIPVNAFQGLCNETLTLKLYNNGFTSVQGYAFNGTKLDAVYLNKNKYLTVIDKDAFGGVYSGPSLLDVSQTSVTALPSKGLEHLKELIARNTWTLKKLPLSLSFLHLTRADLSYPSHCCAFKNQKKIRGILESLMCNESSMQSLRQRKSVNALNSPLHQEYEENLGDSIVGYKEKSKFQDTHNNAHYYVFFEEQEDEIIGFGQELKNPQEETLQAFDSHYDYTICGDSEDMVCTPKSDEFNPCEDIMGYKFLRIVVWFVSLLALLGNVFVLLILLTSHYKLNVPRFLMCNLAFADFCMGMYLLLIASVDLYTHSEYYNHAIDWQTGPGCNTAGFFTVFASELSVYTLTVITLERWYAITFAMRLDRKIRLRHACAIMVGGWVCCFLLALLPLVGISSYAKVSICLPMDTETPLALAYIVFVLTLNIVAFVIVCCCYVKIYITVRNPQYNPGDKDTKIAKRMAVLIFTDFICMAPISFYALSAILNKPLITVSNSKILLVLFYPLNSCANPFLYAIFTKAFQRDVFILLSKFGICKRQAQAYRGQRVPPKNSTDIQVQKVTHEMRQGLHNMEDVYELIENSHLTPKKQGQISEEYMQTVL

On to `Cc1cc(O)c(Cl)c(C)c1Cl`, for which the Potency result in assay [1], in [2], in assay [3], in assay [4], in assay [5] and in assay [6] was “inactive” in each case. Further, the Potency result in [8], in assay [9], in [10], in assay [11], in [12] and in assay [13] was “inactive” each time. Moreover, the Potency result in assay [14] and in assay [16] was “inactive” each time. Further, the Potency in assay [7] was 24.3 µM (active). Also, in assay [15], the call was inactive.
In the case of `Nc1cc(C(F)(F)F)ccc1S`, the Potency entry in [1], in [2], in assay [3], in assay [4], in assay [5] and in [6] was “inactive” each time. The Potency result in [8], in assay [9], in assay [11], in [12] and in assay [14] was “inactive” throughout. The Potency in [17] was 13.3 µM (active); in assay [18], 21.1 µM (active).
Take `COc1ccc(C(=O)/C(Br)=C\C(=O)O)cc1`: the Potency result in assay [1], in assay [2], in [4], in assay [19], in assay [5] and in assay [6] was “inactive” each time. Further, the Potency entry in assay [18], in assay [12], in [13] and in assay [14] was “inactive” in each case. The Potency in [3] is 48.6 µM (active); in assay [8], 17.2 µM (active); in [17], 3.86 µM (active). Besides, the outcome in [15] was inactive.
In the case of `CN(C)CCCOC1(Cc2ccccc2)CCCCCC1`, the Potency entry in assay [1], in assay [2], in assay [3], in [4], in assay [5] and in assay [6] was “inactive” throughout. Besides, the Potency result in assay [20], in assay [7], in [8], in assay [9], in assay [10] and in assay [11] was “inactive” each time. Also, the Potency entry in assay [12], in assay [13] and in [14] was “inactive” each time. Besides, the call in assay [15] was inactive.
Turning to `COC(=O)C1=C(C)NC(C)=C(C(=O)OCCc2ccc(N3CCN(C(c4ccccc4)c4ccccc4)CC3)cc2)C1c1cccc([N+](=O)[O-])c1` (stereo not drawn), the Potency result in assay [1], in assay [2], in assay [3], in [4], in assay [5] and in [20] was “inactive” each time. In addition, the Potency entry in assay [7], in [8], in assay [17], in [11], in [18] and in assay [12] was “inactive” each time. Moreover, the Potency entry in [13] and in assay [14] was “inactive” throughout.
For the molecule `Cc1cc(CCN2CCN(c3nsc4ccccc34)CC2)cc2c1NC(=O)CC2(C)C`, the Potency was 34.4 µM (active) in assay [1]; 27.3 µM (active) in assay [2]; 8.63 µM (active) in [3]; 13.7 µM (active) in assay [4]; 21.7 µM (active) in assay [20]; 19.3 µM (active) in assay [7]. Moreover, the Potency was 1.37 µM (active) in assay [17], 30.6 µM (active) in assay [11], 21.7 µM (active) in assay [18] and 19.3 µM (active) in assay [13]. For the same molecule, the Potency entry in [6], in assay [8], in assay [12] and in assay [14] was “inactive” throughout. For the same molecule, the result in [15] was inactive.
Regarding `O=C1CCCc2c1cc1ccc3cccc4ccc2c1c34`, the Potency entry in assay [1], in assay [2], in assay [4], in assay [5], in assay [20] and in [7] was “inactive” each time. Besides, the Potency entry in assay [8], in [17], in [12], in [13], in assay [14] and in assay [16] was “inactive” throughout. In addition, the results for the Potency in [3] and in assay [18] were 9.81 µM (active) and 31 µM (active), respectively. The result in [15] was inactive.

(Values after PubChem BioAssay (Tox21).)
